The values below come from PubChem BioAssay AID2438 (Vanderbilt High Throughput Screening Facility, 2010).

Results with a measured potency or affinity are listed apart. Active and inactive are the calls of the source.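 Rule for the calls: active = dose curve whose fit quality R squared exceeds 0.5; inactive = the rest.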

This assay concerns the target Muscarinic acetylcholine receptor M4 (Rattus norvegicus) (UniProt P08485). The experiment in a line: potentiation of ACh calcium response at rM4 – cell-based, CHO-K1 rat M4/Gqi5, Fluo-4 calcium, ACh EC20, selectivity assay for M1 muscarinic PAM project, dose response (AID 2438). As to conditions: series mostly up to 30 µM.

Muscarinic acetylcholine receptor M4 (Rattus norvegicus), sequence (P08485 whole entry, looked up): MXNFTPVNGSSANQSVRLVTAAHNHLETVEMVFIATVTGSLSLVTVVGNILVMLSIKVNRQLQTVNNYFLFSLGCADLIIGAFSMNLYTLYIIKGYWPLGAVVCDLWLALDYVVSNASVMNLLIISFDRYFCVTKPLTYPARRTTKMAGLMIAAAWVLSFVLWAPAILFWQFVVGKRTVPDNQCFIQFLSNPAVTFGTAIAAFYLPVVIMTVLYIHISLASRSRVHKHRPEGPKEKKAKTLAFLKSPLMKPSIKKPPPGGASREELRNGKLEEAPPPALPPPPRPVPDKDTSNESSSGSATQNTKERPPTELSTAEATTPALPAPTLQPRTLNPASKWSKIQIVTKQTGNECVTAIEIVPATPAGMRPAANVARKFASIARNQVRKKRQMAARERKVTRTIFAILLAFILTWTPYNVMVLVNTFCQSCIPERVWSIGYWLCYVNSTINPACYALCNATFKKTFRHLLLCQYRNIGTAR

In the case of `Cn1cc(-c2ccc(CN3C(=O)C(=O)c4ccccc43)c(F)c2)cn1`, the result was inactive. With `Cn1cc(-c2cc(F)c(CN3C(=O)C(=O)c4ccccc43)c(F)c2)cn1`, the result was inactive. Regarding `Cc1cc(NC(=O)CS(=O)(=O)c2cn(Cc3cc(Br)ccc3F)c3ccccc23)no1`, the outcome was inactive. In the case of `O=C1C(=O)N(Cc2ccc(Oc3ccccc3)cc2)c2ccc(OC(F)(F)F)cc21` it was “inactive”.
